Screens deposited in PubChem by National Center for Advancing Translational Sciences (NCATS).
The list is not random: actives were taken first. Their share in the collection is about 12%.
BAZ2B block: inhibitors of human BAZ2B bromodomain; Potency, µM (series often up to 114 µM), for the others: at the top dose activity change, negative = inhibition, actives largely listed as inhibitors; Q9UIF8; 360,000 tested, 4.4% active; AID 504333; AlphaScreen BAZ2B-H3K14Ac peptide displacement; also: potency is read from the fitted curve at half-maximal effect; % is scaled to controls: 0 for no effect and ±100 for the full control effect; nearly all actives have a fitted effect of over 60% in size
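Protein-peptide AlphaScreen: BAZ2B 50 nM, b-H3K14Ac 50 nM, 1x PBS pH 7.4 + 0.01% Tween-20. Preincubation 30 min RT; cpd 30 min RT (top 110 uM); beads 20 min RT, light-protected.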
G9a block: blocks human histone lysine methyltransferase G9a; Q96KQ7; G9a H3K9 monomethylation, AlphaScreen, 2 h; Potency, µM (top dose mostly 102 µM), without a hit: top-dose activity, negative = inhibition, most hits filed as inhibitors; 350,000 tested, 8.8% active; AID 504332; also: potency is read from the fitted curve at half-maximal effect; % is scaled to controls: 0 for no effect and ±100 for the full control effect; nearly all actives have a fitted effect of over 75% in size
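G9a (20 nM) was preincubated 15 min with compound, then reacted 2 h at room temperature with 500 nM biotin-H3K9 peptide and 20 µM SAM. Monomethyl-H3K9 detected by AlphaScreen using anti-H3K9me1 antibody.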
JMJD2A Tudor: JMJD2A Tudor domain (human) inhibition; AlphaScreen JMJD2A-Tudor / H3K4me3 peptide binding; Potency, µM (highest dose often 114 µM), for the others: at the top dose activity change, negative = inhibition, usual class: inhibitors; 390,000 tested, 4.4% active; AID 504339; also: potency is read from the fitted curve at half-maximal effect; % is scaled to controls: 0 for no effect and ±100 for the full control effect; nearly all actives have a fitted effect of over 50% in size
Target sequence (O75164 whole entry, looked up, the tested form may be a part): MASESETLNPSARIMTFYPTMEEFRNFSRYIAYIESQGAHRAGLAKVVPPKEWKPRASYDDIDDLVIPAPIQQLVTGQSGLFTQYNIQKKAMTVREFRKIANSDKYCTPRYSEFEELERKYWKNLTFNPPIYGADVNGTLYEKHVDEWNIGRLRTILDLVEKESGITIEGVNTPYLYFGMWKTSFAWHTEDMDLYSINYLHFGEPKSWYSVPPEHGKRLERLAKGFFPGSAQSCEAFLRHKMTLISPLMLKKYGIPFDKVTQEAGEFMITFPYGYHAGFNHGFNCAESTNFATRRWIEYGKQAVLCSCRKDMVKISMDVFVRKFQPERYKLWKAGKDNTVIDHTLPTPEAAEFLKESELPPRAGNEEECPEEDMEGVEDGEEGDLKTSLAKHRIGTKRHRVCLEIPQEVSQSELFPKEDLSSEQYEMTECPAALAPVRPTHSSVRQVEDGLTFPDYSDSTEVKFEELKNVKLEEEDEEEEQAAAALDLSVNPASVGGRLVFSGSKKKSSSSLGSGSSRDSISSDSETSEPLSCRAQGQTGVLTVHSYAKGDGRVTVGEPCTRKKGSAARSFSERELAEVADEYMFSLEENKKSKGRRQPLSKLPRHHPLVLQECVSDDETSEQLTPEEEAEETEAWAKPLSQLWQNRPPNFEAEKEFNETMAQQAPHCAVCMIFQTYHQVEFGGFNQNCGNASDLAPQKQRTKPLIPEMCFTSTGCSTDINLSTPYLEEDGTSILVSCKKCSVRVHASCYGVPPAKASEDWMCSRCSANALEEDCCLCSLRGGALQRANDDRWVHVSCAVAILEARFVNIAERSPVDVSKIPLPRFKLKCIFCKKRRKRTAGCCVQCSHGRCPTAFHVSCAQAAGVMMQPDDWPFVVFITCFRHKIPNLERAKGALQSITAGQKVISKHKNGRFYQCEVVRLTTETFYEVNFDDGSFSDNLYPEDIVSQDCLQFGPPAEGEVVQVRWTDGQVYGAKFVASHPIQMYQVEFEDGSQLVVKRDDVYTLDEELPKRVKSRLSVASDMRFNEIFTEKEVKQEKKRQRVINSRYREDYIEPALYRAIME
PLK1 PBD block: inhibitors of human PLK1 polo-box domain binding; P53350; Plk1 PBD binding of FITC phosphopeptide, fluorescence polarization; Potency, µM, inactives show max response, negative = inhibition, most hits filed as inhibitors; 360,000 tested, 2.8% active; AID 720504; also: potency is read from the fitted curve at half-maximal effect; series mostly up to about 57 µM; % is scaled to controls: 0 for no effect and ±100 for the full control effect; nearly all actives have a fitted effect of over 65% in size
HP1b binding inh: inhibitors of HP1-beta chromodomain binding to methylated histone tails; P83916; AlphaScreen HP1-beta / biotin-H3K9me3 peptide binding; Potency, µM (titrated, usually from 114 µM), inactives show at the highest dose activity change, negative = inhibition, actives largely listed as inhibitors; 390,000 tested, 0.56% active; also: potency is read from the fitted curve at half-maximal effect; nearly all actives have a fitted effect of over 70% in size
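HP1-beta protein (50 nM final) preincubated 30 min at room temperature with biotinylated H3(1-18)K9me3 peptide (50 nM) in PBS pH 7.4, 0.01% Tween-20, then compound added for 30 min. AlphaScreen streptavidin donor/nickel chelate acceptor beads (10 ug/mL final), 30 min dark, luminescence read.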
PI5P4Ka inh: blocks human PI5P4K alpha kinase activity. PI5P4Kalpha enzyme, ADP-Glo luminescence, 60 min; stronger effect = lower value. max response, %. 330,000 tested, 1.2% active; active = max response of -50% or lower; inconclusive = between -30% and -50%; inactive = -30% or higher; also: value at the top dose of about 77 µM; % is scaled to controls: 0 for no effect and ±100 for the full control effect
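Reactions run in 0.038 M HEPES pH 7.4, 0.28 mM EGTA, 0.1% CHAPS and 5% DMSO, with PI5P4Kalpha, substrate, compound and 5 microM ATP final, one hour at room temperature. Readout is ADP-Glo luminescence.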
* = called active by the depositor; u = inconclusive; x = no result shown; ! = not confirmed by another sample; [ ] = remark or other dose. Unless noted, calls follow the shape of the dose curve; as a rule, active = well fitted curve in the direction sought with a large enough effect; inconclusive = small, poorly fitted or top-dose-only effect, or another doubt; inactive = no such curve, though single readings can be large; an effect the other way counts as inactive or inconclusive.

SMILES | BAZ2B block | G9a block | JMJD2A Tudor | PLK1 PBD block | HP1b binding inh | PI5P4Ka inh
O=c1[nH]c(=O)n(C2CCCCC2)c(O)c1C1=Nc2ccccc2SC(c2ccc(Cl)cc2)C1 (stereo not drawn) | 2.0% | 2.2%[59 µM] | 7.6% | x | 47.2% | x
CCN(CC)c1ccc(-n2nc3cc(C)c(NC(=O)c4ccccc4F)cc3n2)cc1 | 38.4% | 65.3%[59 µM] | 23.0% | x | 231.6% | x
COc1cccc(/C(O)=C/c2nc3ccc(C(=O)NCCc4cccc(C)c4)cc3[nH]c2=O)c1 | 6.6% | u | -12.5% | -12.2% | 46.5% | -0.2
O=C1OCCN1CCNCc1cn(-c2ccc(F)cc2)nc1-c1ccccc1Cl | -18.0% | u | -13.0% | -7.9% | 28.4% | -8.0
Cc1ccc2nc(/C(C#N)=C\c3cc(C)n(-c4cccc([N+](=O)[O-])c4)c3C)[nH]c2c1 | u | u | u | 2.1% | -6.3% | x
O=C(Nc1ccc(F)cc1F)c1cc2c(=O)n3ccccc3nc2s1 | 5.1% | -24.2%[59 µM] | -6.8% | x | 18.4% | x
Cc1cc(C)c(CN2CCC(N3CCC(C(=O)NCC4CCCO4)CC3)CC2)cc1C (stereo not drawn) | -11.2% | -2.6% | u | 29.9µM* | 14.1% | -2.1
CCOC(=O)c1cc(C#N)c(SCC(=O)c2cc(C#N)c(SC)nc2C)nc1C | 9.0% | 44.7µM* | -15.1% | -5.9% | 22.2% | x
COc1ccc(C2CC(c3ccccc3)Oc3cc4c(cc32)OCO4)cc1 (stereo not drawn) | x | x | 35.5µM* | x | u | x
Cc1cc(Cl)cc(Cl)c1OCCOCCN(C)C | u | 11.2µM* | 6.31µM* | 1.8% | u | 1.3
CC(=O)N1CCN(c2ccc([N+](=O)[O-])cc2)CC1 | -3.4% | 6.8% | -10.4% | 2.2% | -17.7% | 1.0
NC(=NCCCCCCN=C(N)/N=C(\N)Nc1ccc(Cl)cc1)/N=C(\N)Nc1ccc(Cl)cc1 | -28.1% | 14.1µM*! | -31.7% | -4.9% | 23.2% | 28.0
O=C(Nc1ccccc1)c1cc(C2COCCN2C(=O)c2cccs2)on1 (stereo not drawn) | x | x | x | -2.2% | x | -3.9
COC(=O)c1c(SC)nc2ccccc2c1OCc1ccc(Cl)cc1 | 141.6% | 109.4%[59 µM] | 139.3% | x | 160.7% | x
CCOC(=O)c1nn(-c2ccccc2)c(=O)c2c(N)scc12 | x | 1.58µM* | -34.4%[11.4 µM] | 2.67µM* | 21.9% | -60.5*
COc1ccccc1N1CCN(C(=O)CSc2ncccc2-c2nc3ccccc3[nH]2)CC1 | -36.4% | 44.7µM* | -31.4% | -10.8% | 38.6% | x
CCOC(=O)C1=CN(Cc2ccco2)S(=O)(=O)N(C)C1c1ccc(F)c(Cl)c1 (stereo not drawn) | x | x | -6.8% | -9.8% | 34.8% | -17.7
COc1ccc(S(=O)(=O)N2CCC(C(=O)N[C@@H](C)C(=O)NCc3cccc(OC)c3)CC2)cc1 | 0.3% | 43.3% | -1.4% | -0.8% | 44.7% | 1.3
CCOc1cc(S(=O)(=O)NCCc2c(C)[nH]c3ccc(C)cc23)ccc1F | 35.5µM* | -46.0%[59 µM] | 50.1µM* | x | -4.7% | x
COc1ccc(OCc2ccc(-c3nc(C#N)c(NCc4ccc(F)cc4)o3)o2)cc1 | u | 3.98µM* | u | x | -11.8% | x
O=C(NNc1ccc([N+](=O)[O-])cc1)c1ccccc1Cl | -3.6% | u | -19.0% | -14.7% | 16.8% | -2.0
Cc1cccc(-n2c(=O)c3c(c4cc(C)ccc4n3C)n(CC(=O)NCC3CCCO3)c2=O)c1 (stereo not drawn) | -3.7% | -0.2%[59 µM] | 8.3% | x | 25.2% | x
Cc1ccc2occ(C3N[C@H](C(=O)O)CS3)c(=O)c2c1 (stereo partly drawn) | u | 31.6µM* | 7.94µM* | u | u | u
Cc1ccc(CNC(=O)C(=O)Nc2c3c(nn2-c2ccc(F)cc2)CSC3)cc1 | -1.0% | 15.5%[59 µM] | -1.0% | x | 35.2% | x
COC(=O)c1ccc(CSc2nnc(SCc3ccc(C(=O)OC)o3)s2)o1 | -5.0% | -38.0%[59 µM] | -14.7% | -20.9% | 6.0% | x
SMILES | BAZ2B block | G9a block | JMJD2A Tudor | PLK1 PBD block | HP1b binding inh | PI5P4Ka inh
COc1ccc(NC(=O)C/C(C)=N/NC(=O)c2ccco2)c([N+](=O)[O-])c1 | -10.4% | 44.7µM* | -14.3% | -3.9% | 15.8% | 2.9
Cc1ccc(C)c(-n2c(SCC(=O)N3CCCC3)nnc2-c2ccccn2)c1 | 31.6µM* | 8.4%[59 µM] | u | -3.4% | 31.3% | -0.4
CC(=O)OCC1=C(C(=O)O)N2C(=O)C(NC(=O)CCn3nc(C)c(Cl)c3C)C2SC1 (stereo not drawn) | 3.9% | u | -16.6% | -8.2% | 37.8% | 0.9
CCOc1ccccc1CNS(=O)(=O)c1ccc2c(c1)oc(=O)n2C | 8.6% | u | u | 26.7µM* | 18.6% | 5.3
CCOc1ccc(NC(=O)Cn2c(=O)n(Cc3ccc(C(=O)NCc4ccc5c(c4)OCO5)cc3)c(=O)c3ccccc32)cc1 | 1.5% | -0.5%[59 µM] | -20.1% | x | 20.9% | x
CCN1C(=NCC2CC2)N[C@@H](c2cccc(C(F)(F)F)c2)C(C(=O)OC)=C1C | 7.7% | -1.2%[12.7 µM] | -11.2% | -6.3% | 19.9% | -9.0
CCc1nn(CC(=O)NC(C)CCc2ccccc2)c(=O)c2cc3cc(F)ccc3n12 (stereo not drawn) | u | 50.1µM*! | -12.4% | -9.2% | -1.0% | -6.8
CCN(CC(=O)Nc1ccccc1OC)C(=O)c1cc(-c2ccccc2)nn1-c1ccccc1 | 1.6% | u | u | -3.2% | 13.2% | 5.5
COc1ccc(C2CC(c3ccccc3)Oc3cc(OC)c(OC)c(OC)c32)cc1 (stereo not drawn) | x | x | -19.3% | x | 23.2% | x
C#CCOCCOCCOCCNc1nc(N2CCN(C(=O)[C@H](CCC(=O)O)n3cc(C(N)CO)nn3)CC2)nc(N2CCN(C(=O)[C@H](Cc3cc4ccccc4[nH]3)n3cc(C(N)[C@H](C)CC)nn3)CC2)n1 (stereo partly drawn) | 50.1µM* | -0.7%[12.7 µM] | 44.7µM* | -4.1% | 13.2% | -3.3
CCSCc1nnc(SCC(=O)c2ccc(OC)cc2)n1C | -0.3% | u | 50.1µM* | -11.5% | 2.4% | -10.5
COC(=O)c1cc2occc2n1Cc1nc(-c2ccc(Cl)cc2)oc1C | -2.4% | -6.2%[59 µM] | -1.8% | 29.9µM* | 29.2% | -1.6
COc1cccc(CN2CC(C(=O)NCCOc3ccccc3F)CCC2=O)c1 (stereo not drawn) | 0.0% | -0.7% | -25.7% | 33.6µM* | 7.3% | 0.7
CCCCC(=O)Nc1ccc(C(=O)NNC(=O)c2cccs2)cc1 | 6.5% | 24.3%[59 µM] | -8.4% | -10.6% | 8.5% | 5.2
COc1ccccc1NS(=O)(=O)c1cc(NC(=O)C(C)C)ccc1N1CCCCC1 | x | 8.91µM* | u | 11.9µM* | u | -4.2
O=S1(=O)CC=C(CSC(=S)NC2CCS(=O)(=O)C2)C1 (stereo not drawn) | -11.2% | 44.7µM* | -0.7% | u | 60.3% | 2.1
CSc1ccc(CCNC(=O)Cn2ncc3c(=O)oc4ccccc4c32)cc1 | -33.0% | -22.3%[59 µM] | -24.2% | x | 7.1% | x
CCn1c(O)c(C=NCc2ccccc2)sc1=S | u | x | u | -0.7% | 5.6% | -0.6
COc1ccccc1-c1nc(-c2ccc(Br)o2)no1 | -12.0% | 50.1µM*! | 13.4% | 4.6% | 63.5% | 7.2
